Tau fibril ThT – tau fibrillization inhibition (ThT binding); P10636; recombinant tau K18 P301L, heparin-induced fibrillization, ThT fluorescence; Potency, µM (doses to about 57.4 µM), for inactives: at the highest dose activity, negative = inhibition, actives largely listed as inhibitors; 270,000 tested, 2.1% active; also: potency is read from the fitted curve at half-maximal effect; nearly all actives have a fitted effect of over 55% in size
Target sequence (P10636 561-689 P618L limits assumed): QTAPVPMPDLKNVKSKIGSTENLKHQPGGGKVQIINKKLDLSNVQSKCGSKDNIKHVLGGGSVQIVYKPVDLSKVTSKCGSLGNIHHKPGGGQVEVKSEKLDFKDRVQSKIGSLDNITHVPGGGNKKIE
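Aggregation was driven by heparin (20 uM final) acting on recombinant tau […] bearing P301L in 100 mM sodium acetate pH 7; fibrils were detected with Thioflavin T.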
Tau fibril FP – tau fibrillization inhibition (FP); P10636; K18 P301L tau heparin fibrillization, Alexa594 FP, 6 h; Potency, µM (highest dose often 57.7 µM), for the others: at the highest dose activity, negative = inhibition, usual class: inhibitors; 280,000 tested, 0.39% active; also: potency is read from the fitted curve at half-maximal effect; nearly all actives have a fitted effect of over 55% in size
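Recombinant K18 P301L […], labeled with Alexa 594 at 0.24 uM over 15 uM unlabeled; heparin inducer 20 uM final; 37 C, 6 hr; FP endpoint.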
FBPA coupling cs – inhibits coupling enzyme system, counter-screen for aldolase hits | AID 2472 | 290,000 tested, 0.67% active | coupling enzyme system counterscreen, AmpLite Red fluorescence | activity change, negative = inhibition, % at 58.2 µM, hits read low; in the data active = activity change below about -30%
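Compounds tested against the coupling enzymes alone at 57.5 uM final; readout was AmpLite Red fluorescence (525/598 nm) after 20 min at RT.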
USP1-UAF1 inh – USP1/UAF1 (human) deubiquitinase inhibition; O94782; recombinant USP1/UAF1, Ub-Rhodamine cleavage fluorescence; Potency, µM (series often up to 57.1 µM), for the others: at the highest dose activity change, negative = inhibition, most hits filed as inhibitors; 390,000 tested, 0.23% active; also: potency is read from the fitted curve at half-maximal effect; nearly all actives have a fitted effect of over 60% in size
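USP1/UAF1 complex (1 nM) preincubated 15 min at room temperature with compound, then Ub-Rho substrate (150 nM final) added. Kinetic fluorescence at 480/540 nm over 6 reads at 60 s intervals; 50 mM HEPES pH 7.8, 0.5 mM EDTA, 0.1 mg/ml BSA, 1 mM TCEP, 0.01% Tween-20.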
Tau fluor cs – counter-screen for tau fibril formation inhibitors | tau K18 P301L Alexa594 fluorescence, heparin fibrillization | Potency, µM (doses to about 57.7 µM), without a hit: top-dose activity change, negative = decrease | 280,000 tested, 0.93% active | AID 1463; also: potency is read from the fitted curve at half-maximal effect; nearly all actives have a fitted effect of over 55% in size
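Human tau K18 P301L (15 uM unlabeled, 0.24 uM Alexa 594-labeled) in 100 mM sodium acetate pH 7 with 20 uM heparin, 6 hr at 37 C. ThT 30 uM added, 1 hr ambient; Alexa 594 FP and total fluorescence read at 555/632 nm.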
Starred values were filed as active, the others as inactive; u = inconclusive; x = no result given; [ ] = remark or other dose. Hits are enriched below; roughly 2.3% of the tested compounds scored in any of these assays. Unless noted, calls follow the shape of the dose curve; as a rule, active = well fitted curve in the direction sought with a large enough effect; inconclusive = small, poorly fitted or top-dose-only effect, or another doubt; inactive = no such curve, though single readings can be large; an effect the other way counts as inactive or inconclusive. % is scaled to controls: 0 for no effect and ±100 for the full control effect.

SMILES | Tau fibril ThT | Tau fibril FP | FBPA coupling cs | USP1-UAF1 inh | Tau fluor cs
CC(=O)c1ccc(NS(=O)(=O)c2ccc3[nH]c4c(c3c2)CCCC4)cc1 | 11% | -7% | x | -6% | 8.9µM*[quencher]
COc1ccc(OCC(=O)N/N=C/c2ccc(N(C)C)cc2)cc1 | 2.5µM* | u | 1 | -13% | u
COc1ccc(Nc2oc(COc3ccc(OC)cc3)nc2C#N)cc1 | u | 4% | -1 | -17% | 28µM*[quencher]
O=[N+]([O-])/C=C\c1ccc(N2CCCC2)c(F)c1 | 16µM* | -8% | 1 | u | u
CC(C)(C)OC(=O)NCCCC1=CC2=CC(=O)C(C)(OC(=O)c3cccs3)C(=O)C2=CO1 (stereo not drawn) | 5% | 4% | 0 | x | 0%
CCCCn1c(O)c(/C=C/C=C/C=Nc2ccccc2)sc1=S | 3.2µM* | u | -14 | u | -26%
CCOC(=O)CC(=O)CSc1nc(-c2cccnc2)ccc1C#N | u | 7% | 2 | 32µM* | -17%
N#CC(=C(/N)Sc1ccccc1N)/C(C#N)=C(\N)Sc1ccccc1N | 14µM* | x | x | x | 18µM*[quencher]
O=C1C(=C2CCCCC2)SC(=S)N1Cc1ccco1 | 25µM* | u | 0 | -12% | -21%
N#C/C(=C\c1ccc(O)c(O)c1)C(=O)NCCCCc1ccccc1 | 16µM* | 2% | 1 | x | 14µM*[quencher]
Cc1[nH]n(-c2ncc(-c3ccccc3)s2)c(=O)c1C(c1ccc(Br)cc1)C(C#N)C#N (stereo not drawn) | 8.9µM* | 35µM* | 7 | -24% | u
Cc1cc(C(=O)NCCc2ccc(Cl)cc2)c2ccccc2n1 | x | x | 5 | -3% | x
Cc1ccc(OCC(=O)N/N=C\c2ccc(-c3cccc(C(=O)O)c3)o2)c(C)c1 | 7.9µM* | 5% | 4 | -16% | -23%
CC(C)(C)c1cc(NCCCn2ccnc2)n2ncc(-c3ccc(Cl)cc3)c2n1 | u | u | -3 | -20% | u
COc1ccc(Nc2oc(COc3ccc(C)cc3)nc2C#N)cc1 | u | 6% | 0 | u | u
COc1ccccc1Nc1nc(NCC(C)C)nc(N)c1[N+](=O)[O-] | u | -15% | 2 | -7% | u
CCOC(=O)c1c(-c2ccccc2)csc1NC(=O)/C(C#N)=C/c1ccc(O)c(OC)c1 | u | 17% | 0 | -20% | 13µM*[quencher]
O=S(=O)(Nc1cc(O)cc2cccnc12)c1ccc(Br)s1 | x | x | -68* | x | x
O=C(CNc1ccc2ccccc2c1)N/N=C/c1ccc([N+](=O)[O-])o1 | u | 2% | 1 | -25% | 14µM*[quencher]
CC(=O)c1ccc(OCC(=O)Nc2c(C)nn(-c3ccccc3)c2C)cc1 | x | x | x | -8% | x
COc1ccc(C2C(C#N)=C(N)Oc3c2oc(CO)cc3=O)cc1 (stereo not drawn) | -8% | -5% | -24 | -12% | -8%
CCOC(=O)c1c(Nc2ccc(Cl)cc2)sc(/C=C2\C=Nc3ccccc32)c1O | u | u | 0 | 75% | u
C[C@@H]1C(NC(=O)c2ccccc2)CC2CC1C2(C)C (stereo partly drawn) | x | x | -3 | -21% | x
O=C(CSc1nc2ccc(N3CCOCC3)cc2c(=O)n1CCc1ccccc1)NCC1CCCO1 (stereo not drawn) | u | -2% | -31* | -10% | u
CCOc1ccc(NC(=O)Cn2sc3nc(C)cc(C)c3c2=O)cc1 | 13µM* | 20µM* | -1 | -12% | -25%
SMILES | Tau fibril ThT | Tau fibril FP | FBPA coupling cs | USP1-UAF1 inh | Tau fluor cs
CC1(OC(=O)CCc2ccccc2)C(=O)C=C2C=C(c3ccc(C#N)cc3)N(CC3CC3)C=C2C1=O (stereo not drawn) | u | 3%[11.6 µM] | -13 | u | -2%[11.6 µM]
C=CCOc1ccc(/C=C2\SC(=S)N(NS(=O)(=O)c3ccc(C)cc3)C2=O)cc1 | x | x | 5 | u | x
O=C(Nc1cccnc1)c1ccc(N2CCOCC2)c([N+](=O)[O-])c1 | x | x | -2 | -11% | x
Cc1ccc(C)c2sc(NC(=O)c3ccc(S(=O)(=O)N4CCC(C)CC4)cc3)nc12 | 14% | u | x | u | -20%
Cc1sc(-c2ccncc2)nc1OC(=O)c1cc(Cl)cc(Cl)c1 | 28µM* | -12% | -3 | -3% | -15%
Nc1ccc(N2CCN(c3ncc(C(F)(F)F)cc3Cl)CC2)c(C(F)(F)F)c1 | 20µM* | u | x | -25% | 10µM*[quencher]
COc1ccc(Cl)cc1NC(=S)NCCc1c[nH]c2ccccc12 | u | 5% | -4 | -16% | 22µM*[quencher]
CCCSC1=N/C(=C\c2ccc([N+](=O)[O-])o2)C(=O)S1 | 13µM* | u | -7 | -27% | u
CCC1CN(C(=O)N2CCC(C(=O)NCc3ccco3)CC2)c2ccccc2O1 (stereo not drawn) | 16% | u | x | -21% | 3.5µM*[quencher]
O=C(CCN1CCN(C(c2ccccc2)c2ccccc2)CC1)N/N=C/c1ccc(O)cc1O | -16% | u | 1 | -25% | 16µM*[quencher]
Cc1[nH]c2ccc(C(=O)NCCN3CCOCC3)cc2c1C | x | x | x | -18% | x
CCN1CCN(CCOCCOc2ccccc2-c2ccccc2)CC1 | -6% | 3% | 0 | x | -2%
Cc1ccc(NS(=O)(=O)c2ccc(N3CCN(c4ccc(O)cc4)CC3)c([N+](=O)[O-])c2)c(C)c1 | 14µM* | 8% | -3 | 2% | 11µM*[quencher]
O=C(NNC(=O)c1ccc(NC(=O)c2ccccc2)cc1)c1ccc(F)cc1 | x | x | 0 | -26% | x
CCOC(=O)C1=C(C)NC(=O)NC1c1ccc(OCC(=O)Nc2ccccc2)c(OC)c1 (stereo not drawn) | 1% | -3% | -2 | -25% | -2%
CCOC(=O)N1CCN(C2=C(NS(=O)(=O)c3ccc(Br)cc3)C(=O)c3ccccc3C2=O)CC1 | x | x | x | -25% | x
CCc1nn(Cc2cc(C)ccc2C)c(=O)c2cc3cc(C)ccc3n12 | 4% | -6% | x | -15% | 5%
O=C(N/N=C/c1cc(Cl)cc([N+](=O)[O-])c1O)c1ccccc1NS(=O)(=O)c1cccs1 | 11µM* | 9% | 12 | u | -28%
O=C(NC(Cc1c[nH]c2ccccc12)C(=O)Nc1ccc(OC(F)(F)F)cc1)c1cccs1 (stereo not drawn) | -3% | u | -1 | -23% | 7.9µM*[quencher]
CSc1nc(C)c(Oc2ccccc2)c(=O)n1C | -2% | -1% | 6 | -12% | 3%
O=[N+]([O-])c1ccc(-c2ccc(/C=N/O)o2)cc1 | 7.1µM* | -2% | 1 | -14% | -23%

From PubChem BioAssay
